Laboratory results reported in the supplement of paper PMC6411743.
± gives the standard deviation of the averaged measurements. The full data set covers some 6,200 targets. This sample favours those with the largest changes.

What was measured:
Assay in all cases: NP40-soluble protein abundance relative to vehicle (solubility fold change) (ratio); higher = more soluble protein in presence of AMP-PNP
A0A024R216|Q9Y3E1 = A0A024R216|Q9Y3E1 (UniProt Q9Y3E1)
How it was run: (§1)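 Eight concentrations, 0.1 to 10 mM, were tested on Jurkat crude lysate for 10 min at room temperature and then 3 min at 37 °C, in three independent experiments. The lysate was solubilised with 0.8% NP40 and benzonase, ultracentrifuged, and the supernatant TMT-labelled for LC-MS/MS. Each value is the fold change against the detergent-processed vehicle in its own replicate, from vsn-normalised intensities.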

A0A024RAC6 = A0A024RAC6 (UniProt Q14241)
How it was run: as §1

[1] = biological target: A0A075B738|P16284|P16284-6 (UniProt P16284)
How it was run: as §1

A0A087WUL0|Q3LXA3 = biological target: T1, A0A087WUL0|Q3LXA3 (UniProt Q3LXA3)
T1 sequence (whole entry): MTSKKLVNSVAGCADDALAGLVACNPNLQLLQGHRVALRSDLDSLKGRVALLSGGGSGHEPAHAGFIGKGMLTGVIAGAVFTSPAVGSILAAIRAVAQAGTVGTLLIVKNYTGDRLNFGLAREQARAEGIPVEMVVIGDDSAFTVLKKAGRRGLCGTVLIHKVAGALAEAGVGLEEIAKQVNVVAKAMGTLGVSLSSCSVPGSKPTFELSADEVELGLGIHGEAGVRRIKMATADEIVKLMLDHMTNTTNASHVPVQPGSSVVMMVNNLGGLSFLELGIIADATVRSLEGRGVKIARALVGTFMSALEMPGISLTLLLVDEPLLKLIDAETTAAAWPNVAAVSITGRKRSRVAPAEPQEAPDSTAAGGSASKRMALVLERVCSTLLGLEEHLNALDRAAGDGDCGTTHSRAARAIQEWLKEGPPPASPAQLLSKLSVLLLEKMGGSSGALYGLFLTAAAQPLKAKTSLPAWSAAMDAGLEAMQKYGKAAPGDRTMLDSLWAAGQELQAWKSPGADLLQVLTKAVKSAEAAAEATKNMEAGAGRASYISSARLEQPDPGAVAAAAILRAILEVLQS
How it was run: as §1

A0A087WUT6|O60841 = biological target: T2, A0A087WUT6|O60841 (UniProt O60841)
T2 sequence (whole entry): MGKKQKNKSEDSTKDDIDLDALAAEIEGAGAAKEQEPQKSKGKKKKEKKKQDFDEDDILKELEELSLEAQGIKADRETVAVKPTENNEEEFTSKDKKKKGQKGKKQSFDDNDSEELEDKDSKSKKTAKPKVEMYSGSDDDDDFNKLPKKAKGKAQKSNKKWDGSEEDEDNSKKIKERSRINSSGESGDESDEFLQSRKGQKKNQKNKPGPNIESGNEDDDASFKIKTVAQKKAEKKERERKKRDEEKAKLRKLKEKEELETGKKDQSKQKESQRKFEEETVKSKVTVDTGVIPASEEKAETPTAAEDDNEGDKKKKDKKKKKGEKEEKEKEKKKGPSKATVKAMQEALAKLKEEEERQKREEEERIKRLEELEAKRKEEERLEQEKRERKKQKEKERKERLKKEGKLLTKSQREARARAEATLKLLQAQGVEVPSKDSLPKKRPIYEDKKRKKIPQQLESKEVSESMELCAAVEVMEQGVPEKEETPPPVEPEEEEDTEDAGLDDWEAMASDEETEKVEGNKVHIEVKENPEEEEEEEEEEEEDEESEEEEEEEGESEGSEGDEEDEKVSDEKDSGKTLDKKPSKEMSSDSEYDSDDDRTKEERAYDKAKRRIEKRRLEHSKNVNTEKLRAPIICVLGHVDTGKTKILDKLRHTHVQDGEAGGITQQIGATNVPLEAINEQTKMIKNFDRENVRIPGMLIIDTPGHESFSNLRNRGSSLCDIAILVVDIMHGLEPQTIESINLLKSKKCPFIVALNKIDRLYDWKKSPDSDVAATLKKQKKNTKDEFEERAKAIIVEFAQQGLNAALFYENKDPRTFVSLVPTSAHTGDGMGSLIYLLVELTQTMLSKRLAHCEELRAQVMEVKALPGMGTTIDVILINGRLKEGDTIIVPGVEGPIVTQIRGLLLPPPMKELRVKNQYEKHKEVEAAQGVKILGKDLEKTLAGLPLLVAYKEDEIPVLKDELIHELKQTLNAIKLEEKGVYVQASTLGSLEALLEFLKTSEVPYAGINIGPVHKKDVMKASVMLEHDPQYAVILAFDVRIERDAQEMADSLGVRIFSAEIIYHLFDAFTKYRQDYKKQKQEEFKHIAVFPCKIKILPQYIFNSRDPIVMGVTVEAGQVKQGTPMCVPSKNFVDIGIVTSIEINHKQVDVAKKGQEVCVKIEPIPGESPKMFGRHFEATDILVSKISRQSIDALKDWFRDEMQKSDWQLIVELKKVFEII
How it was run: as §1

Sequence of A0A024RAC6 (Q14241 whole entry): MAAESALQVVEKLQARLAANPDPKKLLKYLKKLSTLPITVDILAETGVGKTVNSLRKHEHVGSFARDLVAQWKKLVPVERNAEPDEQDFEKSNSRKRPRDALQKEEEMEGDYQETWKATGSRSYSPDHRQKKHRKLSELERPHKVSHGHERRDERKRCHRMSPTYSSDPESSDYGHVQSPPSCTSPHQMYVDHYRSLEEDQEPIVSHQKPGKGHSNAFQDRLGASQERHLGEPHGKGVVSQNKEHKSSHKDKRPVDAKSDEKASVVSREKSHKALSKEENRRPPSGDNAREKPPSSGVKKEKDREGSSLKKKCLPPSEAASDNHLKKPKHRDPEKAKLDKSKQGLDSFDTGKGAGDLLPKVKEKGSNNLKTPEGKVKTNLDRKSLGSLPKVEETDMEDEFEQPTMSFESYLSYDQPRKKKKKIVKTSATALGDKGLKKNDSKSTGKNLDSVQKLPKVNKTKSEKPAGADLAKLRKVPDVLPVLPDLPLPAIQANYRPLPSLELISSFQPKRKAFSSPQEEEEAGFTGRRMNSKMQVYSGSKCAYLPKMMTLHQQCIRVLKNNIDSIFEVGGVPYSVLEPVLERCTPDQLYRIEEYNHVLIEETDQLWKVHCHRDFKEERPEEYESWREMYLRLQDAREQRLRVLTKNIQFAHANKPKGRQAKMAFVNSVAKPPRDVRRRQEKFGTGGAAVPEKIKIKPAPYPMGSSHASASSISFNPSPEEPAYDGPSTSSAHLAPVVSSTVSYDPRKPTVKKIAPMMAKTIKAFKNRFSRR
Sequence of A0A024R216|Q9Y3E1 (Q9Y3E1 whole entry, one chain of several): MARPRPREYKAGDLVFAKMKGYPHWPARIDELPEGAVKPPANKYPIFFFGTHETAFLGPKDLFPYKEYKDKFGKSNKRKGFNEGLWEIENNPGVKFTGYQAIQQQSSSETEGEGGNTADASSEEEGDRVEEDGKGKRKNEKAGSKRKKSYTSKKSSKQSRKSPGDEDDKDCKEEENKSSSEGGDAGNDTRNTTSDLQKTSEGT

Nc1ncnc2c1ncn2[C@@H]1O[C@H](COP(=O)(O)OP(=O)(O)NP(=O)(O)O)[C@@H](O)[C@H]1O [adenylyl imidodiphosphate]
NP40-soluble protein abundance (A0A024R216|Q9Y3E1; concentration: 1mM): 1 ± 0.031
NP40-soluble protein abundance (A0A024R216|Q9Y3E1; concentration: 2mM): 1.1 ± 0.17
NP40-soluble protein abundance (A0A024R216|Q9Y3E1; concentration: 4mM): 1.05 ± 0.074
NP40-soluble protein abundance (A0A024R216|Q9Y3E1; concentration: 6mM): 1.16 ± 0.074
NP40-soluble protein abundance (A0A024R216|Q9Y3E1; concentration: 8mM): 1.11 ± 0.06
NP40-soluble protein abundance (A0A024R216|Q9Y3E1; concentration: 10mM): 1.17 ± 0.14
NP40-soluble protein abundance (A0A024RAC6; concentration: 1mM): 1.05 ± 0.014
NP40-soluble protein abundance (A0A024RAC6; concentration: 2mM): 1.13 ± 0.076
NP40-soluble protein abundance (A0A024RAC6; concentration: 4mM): 1.06 ± 0.029
NP40-soluble protein abundance (A0A024RAC6; concentration: 6mM): 1.08 ± 0.044
NP40-soluble protein abundance (A0A024RAC6; concentration: 8mM): 1.06 ± 0.022
NP40-soluble protein abundance (A0A024RAC6; concentration: 10mM): 1.09 ± 0.019
NP40-soluble protein abundance ([1]; concentration: 1mM): 1.02 ± 0.027
NP40-soluble protein abundance ([1]; concentration: 2mM): 1.08 ± 0.095
NP40-soluble protein abundance ([1]; concentration: 4mM): 1.01 ± 0.033
NP40-soluble protein abundance ([1]; concentration: 6mM): 0.995 ± 0.011
NP40-soluble protein abundance ([1]; concentration: 8mM): 0.98 ± 0.013
NP40-soluble protein abundance ([1]; concentration: 10mM): 0.994 ± 0.032
NP40-soluble protein abundance (A0A087WUL0|Q3LXA3; concentration: 1mM): 1.02 ± 0.024
NP40-soluble protein abundance (A0A087WUL0|Q3LXA3; concentration: 2mM): 1.05 ± 0.05
NP40-soluble protein abundance (A0A087WUL0|Q3LXA3; concentration: 4mM): 1.03 ± 0.054
NP40-soluble protein abundance (A0A087WUL0|Q3LXA3; concentration: 6mM): 0.997 ± 0.01
NP40-soluble protein abundance (A0A087WUL0|Q3LXA3; concentration: 8mM): 0.963 ± 0.027
NP40-soluble protein abundance (A0A087WUL0|Q3LXA3; concentration: 10mM): 1.02 ± 0.036
NP40-soluble protein abundance (A0A087WUT6|O60841; concentration: 1mM): 1.05 ± 0.012
NP40-soluble protein abundance (A0A087WUT6|O60841; concentration: 2mM): 1.02 ± 0.018
NP40-soluble protein abundance (A0A087WUT6|O60841; concentration: 4mM): 1.02 ± 0.017
